This is a sample that favours compounds with a hit; in the whole collection about 4.5% have one here.
FXN GAA850 act: activators of GAA850 frataxin (FXN) promoter. HEK293 lucGAA850 FXN promoter luciferase reporter, 24 h; percent of 10 µM SAHA response. activation, % at 6 µM. 360,000 tested, 0.56% active. AID 540364;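 active = activation above the average of all compounds screened plus 3 SD, cutoff fixed separately per campaign, cut at about 7.5% in these data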
DAX1 inh-1: inhibitors of DAX1 repression of SF-1 activated StAR promoter; HEK293T StAR-luciferase reporter, SF-1/DAX-1 repression relief; inhibition, % at 6.8 µM; 370,000 tested, 1.1% active; AID 652010;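 active = inhibition above the mean over all tested compounds plus 3 SD, cut at about 3.6% in these data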;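 note: higher inhibition means more luminescence from relief of DAX-1 repression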
ssDAF12 agonist: activates DAF-12 receptor from parasite S. stercoralis | HEK293 ssDAF-12/GRIP1 lit1-tk-luc reporter, luminescence; % of 3 µM dafachronic acid response | activation, % at 6.8 µM | 370,000 tested, 1% active;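 active = activation above the mean over all tested compounds plus 3 SD, cut at about 0.9% in these data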
DAX1 inh-2: NR0B1 (DAX1) inhibition; P51843; inhibition, % at 6.75 µM; 340,000 tested, 0.99% active; HEK293 Gal4-DAX1 luciferase reporter, luminescence;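 active = inhibition above the mean over all tested compounds plus 3 SD, cut at about 4.2% in these data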;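 note: inhibition shows as a rise in luminescence from relieved DAX1 repression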
Target sequence (P51843 207-470 limits assumed): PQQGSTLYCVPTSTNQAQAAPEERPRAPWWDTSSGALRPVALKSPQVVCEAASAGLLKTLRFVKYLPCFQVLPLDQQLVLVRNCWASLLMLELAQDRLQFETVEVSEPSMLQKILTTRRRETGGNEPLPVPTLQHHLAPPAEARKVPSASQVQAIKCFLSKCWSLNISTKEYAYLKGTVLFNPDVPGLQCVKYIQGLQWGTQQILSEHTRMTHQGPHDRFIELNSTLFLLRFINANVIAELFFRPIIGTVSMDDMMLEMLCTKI
hgDAF-12 ag: activates the H. glycines DAF-12 receptor ligand-binding domain. HEK293 GAL4-hgDAF12 UAS-luciferase reporter, agonist luminescence; normalized to butyrate control. activation, % at 6.8 µM. 370,000 tested, 1.8% active. AID 687014;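 active = activation above a cutoff set at the mean of all screened compounds plus 3 SD, cut at about 10% in these data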
hcDAF12 agonist: H. contortus DAF-12 activation, primary screen; 370,000 tested, 1.4% active; HEK293 hcDAF-12 lit1-tk-luc reporter, luminescence; 0% DMSO, 100% Δ7-dafachronic acid; activation, % at 6.8 µM;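 active = activation above the mean of all tested compounds plus 3 SD, cut at about 5.5% in these data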
LXR ag: counter-screen for hcDAF-12 agonists: agonists of human LXR-beta | activation, % at 6.8 µM | HEK293 Gal4-LXR tk-luc reporter, luminescence, 24 h; normalized: DMSO 0%, positive control 100% | 3,400 tested, under 10 active | shares compounds with hcDAF12 agonist;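 active = mean percent activation of the reporter above a cutoff set as the average over tested compounds plus their standard deviation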
hcDAF12 conf: hcDAF-12 agonism, confirmation assay | shares compounds with hcDAF12 agonist | HEK293 hcDAF-12 lit1-tk-luc reporter, luminescence; % of Δ7-dafachronic acid response | activation, % at 6.8 µM | 3,400 tested, 61% active | AID 743032;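 active = mean activation across triplicate tests above the threshold derived from the earlier primary screen, cut at about 5.5% in these data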
A number is an active result; 0 = inactive; - = no result shown.

SMILES | FXN GAA850 act | DAX1 inh-1 | ssDAF12 agonist | DAX1 inh-2 | hgDAF-12 ag | hcDAF12 agonist | LXR ag | hcDAF12 conf
O=C(CCN1CCN(c2ccccc2)CC1)Nc1cccc(Br)c1 | 0 | 0 | 0 | 0 | 0 | 6.8 | 0 | 0
C=CCn1c(C)nnc1SCC(=O)Nc1nc(C)c(C(=O)N(C)C)s1 | 0 | 0 | 0 | 0 | 0 | 7.3 | 0 | 0
CCOC(=O)N1CCN(C(=O)CSc2nc3c([nH]c4ccccc43)c(=O)n2CC)CC1 | 0 | 0 | 0 | 0 | 0 | 8.3 | 0 | 0
CCCCCCOc1ccc(C(CC(=O)NC)C(=O)O)cc1 (configuration not stated) | 0 | 0 | 0 | 0 | 0 | 0 | - | -
Cc1ccc2nc(-c3cccc(Cl)c3)c(Cc3cccc(Cl)c3)n2c1 | - | 0 | 0 | - | 0 | 0 | - | -
CCOC(=O)c1cn[nH]c1NC(=S)Nc1ccc(Cl)cc1 | 0 | 0 | 0 | - | 0 | 7.9 | 0 | 10.4
COCc1[nH]nc2c1C(c1ccc3c(c1)OCO3)N(Cc1ccccc1)C2=O (configuration not stated) | - | 0 | 0 | - | 0 | 0 | - | -
CCN(CC)S(=O)(=O)c1ccc(C)c(NC(=O)/C=C/c2cccs2)c1 | 0 | 0 | 0 | 0 | 0 | 0 | - | -
Cc1cc(C)c2cc(C(=O)Nc3ccccc3)[nH]c2c1 | 0 | 0 | 0 | 0 | 0 | 0 | - | -
COc1ccccc1/C=N\Nc1ccccc1[N+](=O)[O-] | 0 | 0 | 0 | 7.9 | 0 | 7.0 | 0 | 6.4
COc1ccc(OC)c(NC(=O)COC(=O)/C=C/c2ccco2)c1 | 0 | 0 | 0 | 0 | 0 | 0 | - | -
c1coc(-c2nc3c4ccccc4ccn3c2Cc2ccsc2)c1 | - | 0 | 1.6 | - | 12.4 | 7.4 | 0 | 15.0
CCOC(=O)N1CCN(C(=O)C[C@@H]2C[C@]3(C(=O)OCC)CCC4=C3N(CCC4)C2=O)CC1 | - | 0 | 0 | - | 0 | 0 | - | -
Cc1ccc(C)c(N=Nc2nc3ccccc3n2C)c1 | 0 | 0 | 1.2 | 0 | 0 | 12.3 | 0 | 13.3
O=C(N/N=C/c1ccc(Br)s1)c1ccco1 | 0 | 0 | 0 | 0 | 0 | 0 | - | -
COc1ccc(CCNC(=O)c2ccc3ccccc3n2)cc1 | 0 | 0 | 0 | 0 | 11 | 7.2 | 0 | 0
Clc1ccccc1OCc1nc(-c2ccc(Br)o2)no1 | 0 | 0 | 0 | 0 | 0 | 6.7 | 0 | 0
Cc1cc(N2CCNC[C@@H]2C)ccc1N1CCN(Cc2ccccc2)[C@H](C)C1 | - | 0 | 0 | - | 0 | 0 | - | -
O=C(NC(=S)Nc1cc([N+](=O)[O-])ccc1Cl)c1ccccc1 | 0 | 0 | 0 | 0 | 0 | 6.6 | 0 | 6.0
CCCOC(=O)c1ccc(NC(=O)c2ccoc2C)cc1 | 0 | 0 | 0 | 0 | 0 | 0 | - | -
CCCC(=O)OC12CCCN(C1)/C(=C/c1cccc(N(C)C)c1)C2 (configuration not stated) | - | 0 | 0 | - | 0 | 0 | - | -
N=c1oc2ccccc2cc1-c1nc(-c2ccccc2)cs1 | 0 | 0 | 1.1 | 0 | 0 | 10.6 | 0 | 0
Clc1ccccc1-c1nc(-c2ccc(Br)o2)no1 | 0 | 0 | 3.5 | 5.6 | 21.5 | 15.1 | 0 | 17.6
Fc1cccc(Cc2c(-c3ccco3)nc3c4ccccc4ccn23)c1 | - | 0 | 3.7 | - | 12.7 | 6.7 | 0 | 9.5
N#Cc1c(N)nc(SCC(=O)NC2CCCCC2)c(C#N)c1-c1ccc(Cl)cc1 | 0 | 0 | 0 | 0 | 0 | 0 | - | -
COc1ccccc1C(=O)N1CCC(Oc2cccnc2)CC1 | - | 0 | 0 | - | 0 | 0 | - | -
CCc1sc(C(=O)Nc2ccc(N3CCOCC3)cc2)cc1C | 0 | 0 | 0 | 0 | 0 | 0 | - | -
OCCC1CN(Cc2nc(-c3ccccc3)cs2)CCN1C1CCCC1 (configuration not stated) | 0 | 0 | 0 | 0 | 0 | 0 | - | -
